Most compounds without a hit are left out; they make up all but 21% or so of the library.
AMA1-RON2 inh – disrupts binding of P. falciparum AMA1 to RON2. Potency, µM (highest dose often 58.2 µM), actives largely listed as inhibitors. hit rate 0.2% among 360,000. AlphaScreen AMA1-biotinylated RON2 peptide binding; also: nearly all actives have a fitted effect of over 45% in size
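AMA1 (3D7) with his tag at 25 nM final met compounds first, then biotinylated RON2 peptide at 25 nM; detection used donor plus acceptor beads, 10 µg/mL apiece, read by AlphaScreen after 30 min at room temperature.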
HCV inhibitor – HCV inhibition | Huh7.5.1 HCVcc-Cre infection, luciferase reporter, 44 h | Potency, µM (top dose mostly 41.8 µM), hits mostly inhibitors | hit rate 3.4% among 340,000 | AID 651820
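Whole-lifecycle infectious HCVcc-Cre system; cells 1,000/well, compound then virus (~0.5 moi) added 4 h after plating, 44 h culture. Luciferase read 15 sec following 15 min substrate incubation, room temp.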
Shiga toxin inh – Shiga toxin inhibition | Vero cells, Shiga toxin protein synthesis inhibition reporter | inhibition, % at 38.7 µM | hit rate 9.2% among 290,000; in the data active = inhibition mostly above about 28%, no sharp cut-off; inactive = mostly below about 43%
Cycloheximide cs – counter-screen hit for Shiga toxin inhibitors, cycloheximide; hit rate 12% among 300,000; AID 2314; max response, %; cell reporter, cycloheximide protein synthesis inhibition counterscreen; in the data active = max response mostly above about 13%, no sharp cut-off; inactive = mostly below about 14%; also: read at 38.3 µM for the half of the compounds with a filed dose
Pf growth 96h – inhibits malaria parasite growth, 96 h; P. falciparum luciferase reporter growth, 96 h; Potency, µM (titrated, usually from 28.7 µM), actives largely listed as inhibitors; hit rate 6.9% among 320,000; AID 504834
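Two-generation exposure (96 h) targets delayed-death phenotype. Reporter parasites carrying integrated firefly luciferase, in red cells at 2% hematocrit and 0.05% parasitemia final, kept at 37 C, 5% CO2; luminescence loss indicates inhibition.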
Pf growth 48h – inhibits P. falciparum growth in the first generation, 48 h; hit rate 5.9% among 310,000; Potency, µM (titrated, usually from 28.7 µM), usual class: inhibitors; P. falciparum luciferase growth in erythrocytes, 48 h
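Luciferase-expressing parasites in RBCs, 2% Hct / 0.1% parasitemia final; RPMI 1640 + 0.5% Albumax; 37 C, 5% CO2, one generation; luminescence read-out, lower signal = inhibition.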
Of the large screens only hits and unclear results are named; the others gave an inactive call. Unless noted, calls follow the shape of the dose curve; as a rule, active = well fitted curve in the direction sought with a large enough effect; inconclusive = small, poorly fitted or top-dose-only effect, or another doubt; inactive = no such curve, though single readings can be large; an effect the other way counts as inactive or inconclusive.

O=C(NCc1ccccc1CN1CCCC1)c1cc2cc(Cl)ccc2o1	HCV inhibitor 10µM, Pf growth 96h inconclusive, Pf growth 48h 13.1µM (no result: Shiga toxin inh, Cycloheximide cs)
CCOC(=O)c1nc(C)nc(Sc2n[nH]c(-c3cc(C(F)(F)F)cc(C(F)(F)F)c3)n2)c1C	none
NC(=O)NC(=O)CSc1nnc(-c2ccc(Cl)cc2)n1CC1CCCO1 (configuration not stated)	none
O=C(COc1ccccc1C(=O)c1cnn(-c2ccccc2)c1)Nc1ccc2ccccc2c1	HCV inhibitor 13µM, Cycloheximide cs 57
COc1ccc(-n2nc3cc(C)c(NC(=S)NC(=O)c4ccccc4C)cc3n2)cc1	HCV inhibitor inconclusive, Shiga toxin inh 112, Cycloheximide cs 30
Cc1cccc(-c2nc(S(=O)(=O)c3ccc(F)cc3)c(NCCCN3CCOCC3)o2)c1	Pf growth 96h 13.1µM, Pf growth 48h inconclusive
O=C1c2ccccc2C(=O)N1Cc1ccc2c(c1)OCO2	none (no result: Pf growth 96h)
Nc1ccc(NC(=O)c2ccccc2)c2c1C(=O)c1ccccc1C2=O	Pf growth 96h inconclusive
Cc1cccc(-n2ncc3c(N(CCO)CCO)ncnc32)c1	Shiga toxin inh 64.9, Cycloheximide cs 27.2
COc1ccc(CN2CCC(Oc3cc(C(=O)NC4CC4)ccc3OC)CC2)c(O)c1	HCV inhibitor inconclusive, Pf growth 48h 2.3µM
Cc1cc(C(=O)CSc2nnc(-c3ccco3)o2)c(C)n1CC1COc2ccccc2O1 (configuration not stated)	HCV inhibitor inconclusive, Pf growth 96h 4.7µM, Pf growth 48h 10µM
O=C(COc1cc(Cl)c(Cl)cc1Cl)Nc1ccc([N+](=O)[O-])cc1Cl	none
O=C(c1cccs1)N1CCN(C(=O)C2CCCO2)CC1 (configuration not stated)	Pf growth 96h 4.65µM
CCCCn1c(N)c(N(CCOC)C(=O)c2ccc(S(=O)(=O)N3CCC(C)CC3)cc2)c(=O)[nH]c1=O	Pf growth 48h inconclusive (no result: Shiga toxin inh, Cycloheximide cs)
CCOC(=O)N1CCN(Cc2nc(N)nc(Nc3ccc(Oc4ccccc4)cc3)n2)CC1	AMA1-RON2 inh inconclusive, HCV inhibitor inconclusive, Cycloheximide cs 15, Pf growth 48h inconclusive
COc1ccc(-c2nc3ccc(C)cn3c2Cc2ccsc2)cc1OC	none (no result: HCV inhibitor, Shiga toxin inh, Cycloheximide cs, Pf growth 96h, Pf growth 48h)
Cc1cccc(C)c1N1CCN(C(=O)Cn2cncn2)CC1	none
COc1ccccc1/C=C/C(=O)Nc1ccc2c(c1)CCC2	HCV inhibitor inconclusive, Shiga toxin inh 34, Cycloheximide cs 35
COc1cc(OC)c(CN2CCN(c3ccc(F)cc3)CC2)cc1Br	AMA1-RON2 inh inconclusive (no result: Pf growth 48h)
CCN(CC)CCCNC(=O)Cn1ncn2cccc2c1=O	none (no result: Pf growth 96h)
CCCc1nnc(NC(=O)CCC(=O)NCc2ccc(OC)cc2)s1	none
COc1ccccc1N1CCN(C2C(=O)Nc3ccccc3-n3nnnc32)CC1 (configuration not stated)	none (no result: HCV inhibitor, Shiga toxin inh, Cycloheximide cs, Pf growth 96h, Pf growth 48h)
COc1ccc2oc(C(=O)N(C)Cc3ccc(OC(F)F)cc3)c(C)c2c1	Pf growth 96h inconclusive (no result: HCV inhibitor)
C=C1CC2COC(=O)C2(Cc2ccc3ccccc3c2)C1 (configuration not stated)	none (no result: AMA1-RON2 inh, HCV inhibitor, Pf growth 96h, Pf growth 48h)
COc1ccc(C(=O)C2CCN(CC(=O)Nc3ccc(C)cc3)CC2)cc1	HCV inhibitor inconclusive
CC/C(=N\NC(=O)c1ccc2c(c1)OCO2)C12CC3CC(CC(C3)C1)C2	Shiga toxin inh 57, Cycloheximide cs 26 (no result: Pf growth 96h)
CSc1ccccc1OCc1cc(C(=O)N(C)Cc2ccncn2)no1	Shiga toxin inh 104.9, Cycloheximide cs 49.1
Oc1ccc(-c2nc(-c3ccc(F)cc3)c(-c3ccncc3)[nH]2)cc1	HCV inhibitor inconclusive, Pf growth 96h 13.1µM, Pf growth 48h inconclusive (no result: Shiga toxin inh, Cycloheximide cs)
COC(=O)c1cc(OC)nc2ccc(Br)cc12	HCV inhibitor 11µM, Pf growth 96h inconclusive, Pf growth 48h inconclusive
Cn1c(CSCc2ccc(F)cc2)nnc1SCC(=O)Nc1cccc(C(=O)O)c1	none
CCCCN1CCC[C@H]1CNC(=O)c1cc(C#N)c2ccccc2c1OC	none (no result: AMA1-RON2 inh, HCV inhibitor, Pf growth 96h, Pf growth 48h)
O=C(Nc1ccc(NC(=S)NC(=O)c2cccs2)cc1)c1ccccc1	HCV inhibitor inconclusive, Pf growth 48h inconclusive
Cc1nc2sc(C(=O)Nc3ccccc3Cc3ccccc3)c(C)c2c(=O)[nH]1	Pf growth 96h inconclusive, Pf growth 48h inconclusive
Cc1cc(C)cc(NC(=O)[C@H](Cc2c[nH]c3ccccc23)NC(=O)[C@@H]2Cc3ccccc3CN2)c1	HCV inhibitor inconclusive, Pf growth 96h inconclusive, Pf growth 48h 9.28µM
CC(C)C(NS(=O)(=O)c1cccs1)C(=O)N1CCC(C(N)=O)CC1 (configuration not stated)	none (no result: Shiga toxin inh, Cycloheximide cs)
CCCOc1ccccc1NC(=O)c1ccc(N)cc1	HCV inhibitor 7.1µM, Pf growth 96h inconclusive
CCOC(=O)c1sc2nc(N3CCOCC3)c3c(c2c1N)CCCC3	HCV inhibitor inconclusive, Pf growth 96h 1µM
O=C(Nc1ccc(N2CCCC2)cc1)c1ccc(Br)o1	Shiga toxin inh 70.5, Cycloheximide cs 58.5, Pf growth 96h inconclusive, Pf growth 48h inconclusive
COCCN(C(=O)Cc1cccs1)C(C(=O)NCc1ccc(OC)cc1)c1ccc(C)cc1 (configuration not stated)	HCV inhibitor inconclusive, Pf growth 96h 5.9µM, Pf growth 48h 8.3µM
CCCCOC(=O)n1c(=O)oc2ccccc21	Cycloheximide cs 26, Pf growth 96h inconclusive
CCOc1ccc(C(=O)NCC(=O)OCc2nnc(-c3ccccc3)o2)cc1OCC	Pf growth 96h inconclusive (no result: Shiga toxin inh, Cycloheximide cs)
O=C(CCc1nc(-c2ccc(F)cc2)no1)Nc1cccc(C(=O)NC2CC2)c1	HCV inhibitor 14.1µM (no result: Shiga toxin inh, Cycloheximide cs, Pf growth 96h, Pf growth 48h)
O=C(O)c1ccc(Cl)c(S(=O)(=O)Nc2cccc(C(=O)Nc3cccc(C(F)(F)F)c3)c2)c1	Pf growth 96h 10µM
Cn1c(CCc2nc3ccccc3[nH]2)nnc1SCC#N	Pf growth 48h inconclusive
CN1CCN(S(=O)(=O)c2ccc(Nc3ccc(F)cc3)c([N+](=O)[O-])c2)CC1	none (no result: Shiga toxin inh, Cycloheximide cs)
Cc1cc(CNC(=O)Cc2c(F)cccc2Cl)nn1C	Shiga toxin inh 34, Cycloheximide cs 18 (no result: Pf growth 96h)
Cc1cccc(C)c1-n1nnnc1C(c1ccnc2ccccc12)N1CCCN(C(=O)OC(C)(C)C)CC1 (configuration not stated)	none (no result: HCV inhibitor, Shiga toxin inh, Cycloheximide cs, Pf growth 96h, Pf growth 48h)
CCC1Sc2ccc(S(=O)(=O)CCC(=O)Nc3cc(C)ccn3)cc2NC1=O (configuration not stated)	none
CC(=O)Nc1ccc(SCCN2CCN(C)CCC2=O)cc1	none (no result: AMA1-RON2 inh, HCV inhibitor, Pf growth 96h, Pf growth 48h)
O=C(N1CCCCC1)N1CCN(C(c2ccccc2)c2ccccc2)CC1	Pf growth 96h 8.3µM (no result: Pf growth 48h)
CCNC(=S)Nc1cc2oc3ccccc3c2cc1OC	HCV inhibitor 22µM
Cc1cc(C(=O)COC(=O)c2ccc(O)cc2)c(C)n1CC1CCCO1 (configuration not stated)	HCV inhibitor inconclusive, Shiga toxin inh 107, Cycloheximide cs 59
N#CC[C@H](Cc1ccccc1)N1CCN(CCc2ccccc2)CCC1=O	Pf growth 96h 3.7µM
